In PubChem BioAssay AID1851 (National Center for Advancing Translational Sciences (NCATS), 2009):
In all, about 16,000 compounds went through this assay and about 5,100 (32%) were called active. Not shown: some 25% with an inconclusive outcome. Calls follow the shape of the dose curve; as a rule, active = well fitted curve in the direction sought with a large enough effect; inconclusive = small, poorly fitted or top-dose-only effect, or effect the other way; inactive = no such curve, though single readings can be large or run the other way. This is one part of the list.

Target: Cytochrome P450 3A4 (Homo sapiens) (UniProt P08684)
Sequence (P08684 whole entry, looked up): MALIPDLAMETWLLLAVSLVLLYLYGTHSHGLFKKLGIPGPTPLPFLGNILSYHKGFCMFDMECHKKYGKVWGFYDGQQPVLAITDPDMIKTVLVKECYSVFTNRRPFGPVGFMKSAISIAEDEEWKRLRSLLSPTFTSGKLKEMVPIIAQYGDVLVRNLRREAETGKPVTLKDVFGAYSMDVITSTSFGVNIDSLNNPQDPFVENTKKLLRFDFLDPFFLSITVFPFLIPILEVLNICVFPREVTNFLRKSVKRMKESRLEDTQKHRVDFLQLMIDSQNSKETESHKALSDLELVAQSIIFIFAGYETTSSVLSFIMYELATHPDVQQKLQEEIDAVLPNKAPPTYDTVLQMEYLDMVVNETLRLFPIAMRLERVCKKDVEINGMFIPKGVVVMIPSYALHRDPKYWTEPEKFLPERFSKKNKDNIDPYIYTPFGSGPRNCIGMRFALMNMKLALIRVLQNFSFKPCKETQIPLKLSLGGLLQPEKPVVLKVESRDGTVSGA
Experiment: Cytochrome panel assay with activity outcomes
Conditions: recombinant CYP, pro-luciferin dealkylation, luminescence, p450-cyp3a4; series mostly up to 57.1 µM; activity, negative = inhibition: at the top concentration
% is scaled to controls: 0 for no effect and ±100 for the full control effect.

activity, negative = inhibition, inactive:
CC(C)CN1CCC2(CC1)CCN(C(=O)c1cccc(F)c1)CC2 -18%
O=C(O)c1cccc(C(=O)O)c1S(=O)Cc1ccccc1 (stereo unspecified) -7.75% [at 11.4 µM]
Cn1c(=O)c2[nH]c(CSCc3ccccc3)nc2n(C)c1=O -25% [at 11.4 µM]
Cc1nonc1NC(=O)N1CCCC1 29.8%
O=c1oc2c(CN3CCOCC3)c(O)ccc2c2ccccc12 -4.65% [at 2.29 µM]
COCCNC(=O)CSc1ncnc2sccc12 0.766% [at 2.29 µM]
NC(=O)CSc1nc2sc(-c3ccccc3)cc2c(=O)n1N -22% [at 2.29 µM]
O=C(N/N=C/c1ccccn1)c1ccc(Br)o1 1.3%
Cc1noc(C)c1-c1ccc2ncnc(N(C)C)c2c1 -29.5%
COCCNC(=O)CCn1c(=O)oc2ccccc21 -1.1%
Cc1cc(-c2n[nH]c(=S)o2)c(C)n1-c1ccccc1 -29.5%
CCOC(=O)N1CCN(C(=O)c2ccc(OC)c(OC)c2)CC1 14%
CN1CCN(c2ncc3nc(-c4cc(F)cc(F)c4)c(=O)n(C)c3n2)CC1 6.8%
O=C(NCCOC12CC3CC(CC(C3)C1)C2)c1cccc(Br)c1 -3.19% [at 2.29 µM]
O=C(CN1C(=O)NC2(CCCC2)C1=O)NCCC1=CCCCC1 -28.6%
CCCCNC(=O)C1CC(=O)N(c2ccc(OC)cc2)C1c1ccc(OC)cc1 (stereo unspecified) 3.58% [at 2.29 µM]
CC(C)Oc1ccc2c(=O)c3cc(C(=O)O)ccc3oc2c1 -21.8%
O=C(O)COc1ccc(-c2nccc(-c3cccs3)n2)cc1 -28.8%
CCN1C(=O)[C@H]2[C@H]3[C@H](O)[C@H](O)C/C(=N/OCC(C)C)[C@H]3CC[C@@H]2C1=O 19.2% [at 11.4 µM]
O=C(N/N=C1\CCCc2ccccc21)c1ccc([N+](=O)[O-])cc1Cl -11.3% [at 2.29 µM]
O=C(c1cc(C(F)(F)F)cc(C(F)(F)F)c1)N1CCC2(CC1)CN(Cc1ccccc1)C2 1.61%
OC(CN1CCCCC1)CN1CCCCC1 12.3%
O=C(c1cccc(F)c1)N1CCC2(CCN(Cc3ccccc3)CC2)CC1 16%
CC(C)NC(=O)N1CC[C@@]2(CCCN(C(=O)c3cccn3C)C2)C1 3.62%

AC50, active:
COc1ccc(NC(=O)N2CC[C@@]3(CCCN(C(=O)c4cc(C(F)(F)F)cc(C(F)(F)F)c4)C3)C2)cc1 20 µM
COc1ccc(N2CC(C(=O)OCC(=O)c3cccc(OC)c3)CC2=O)cc1 (stereo unspecified) 14.1 µM
O=C(CN1C(=O)C2C3C=CC(C3)C2C1=O)Nc1ccc2c(c1)OCCO2 (stereo unspecified) 25.1 µM
CCCn1nc2cc(C(=O)NCc3ccc(C)cc3)ccc2c1OC 14.1 µM
COc1ccc2[nH]cc(CCNc3cc(-c4cccc(C#N)c4)ncn3)c2c1 3.98 µM
CCOc1cc(-c2noc(N)c2C#N)cc(OCC)c1OCC 0.2 µM
Nc1c(-c2cccs2)cnn1-c1nc(-c2ccc(F)cc2)cs1 3.98 µM
CCOC(=O)NC(=O)CSc1nc2ccc(OCC)cc2[nH]1 28.2 µM
CN(C)Cc1ccccc1-c1cc(NC2CC2)ncn1 25.1 µM
Cc1cc(C)n(-c2nc3ccccc3c(=O)n2OCc2ccc(Cl)cc2)n1 14.1 µM
CCSc1nc2c(c(=O)[nH]1)C(c1ccncc1)C(C(=O)OC(C)C)=C(C)N2 (stereo unspecified) 1.12 µM
COc1cccc(N2C(=O)C(CC(=O)Nc3ccccc3)N(C3CCCCC3)C2=O)c1 (stereo unspecified) 5.01 µM
O=C(CSCc1ccccc1Cl)NNC(=S)Nc1ccccc1 4.47 µM
O=C1c2ccccc2C(=O)N1CC1c2ccccc2CCN1S(=O)(=O)c1ccccc1 (stereo unspecified) 2 µM
COCCn1c(=O)c(C)nc2cncnc21 12.6 µM
COc1ccccc1NS(=O)(=O)c1cccc(C(=O)OCC(=O)Nc2cc(C)on2)c1 7.08 µM
CCCCN1C(=O)CN(CCc2ccccc2)C(=O)C1c1ccc(OC)cc1 (stereo unspecified) 7.94 µM
O=C(c1cnccn1)N1CCC[C@@]2(CCN(Cc3ccncc3)C2)C1 15.8 µM
O=C(Nc1cccc(NC(=O)c2ccc(-c3cccc(Br)c3)o2)c1)c1ccco1 5.01 µM
O=C(N/N=C1/C[C@@H](O)[C@@H](O)[C@@H]2[C@@H]3C(=O)N(Cc4ccc5c(c4)OCO5)C(=O)[C@H]3CC[C@H]12)OCc1ccccc1 3.98 µM
O=c1c(-c2cccs2)nc2cncnc2n1Cc1ccccc1 6.31 µM
Cc1cc2c(nc1C)CCCN2C[C@H](O)CN1CCCc2nc(-c3ccc(Br)cc3)ccc21 3.98 µM
COc1cccc(-c2nc(NCc3cnc(C)cn3)c3ccccc3n2)c1 2.51 µM
CCCCNC(=O)CSc1nc2cc(OC)c(OC)cc2c(=O)n1Cc1ccc(OC)cc1 2.82 µM
COC(=O)[C@@]1(Cc2ccccc2)[C@H]2c3cc(C(=O)N4CCCC4)n(Cc4ccc(O)c(OC)c4)c3C[C@H]2CN1C(=O)c1ccccc1 2 µM
COc1ccc(NC(=S)N2CCN(C/C=C/c3ccccc3)CC2)cc1OC 17.8 µM
Cc1ccc2nc(NC(=O)COC(=O)c3ccc(Br)o3)sc2c1 15.8 µM
